Reference: PubChem BioAssay AID1159580 (chemical genetic matrix, 2015)
Out of some 5,500 compounds screened, about 2,000 (36%) were called active. About 18% were inconclusive and are not listed. No stated cut-off is given here; in the data, active means normalized growth mostly below about 0.91 (no sharp cut-off); inconclusive means no clear call, values can overlap the other calls; inactive means mostly above about 0.92. The list shows a part of the results.

Test: chemical genetic growth profiling, strain panel (AID 1159580);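 further: tested at 20 µM; growth read once vehicle control cultures reached saturation at 30 °C; 1 = growth at the plate median or of vehicle wells; lower values mean less growth of the strain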
Conditions: S. cerevisiae deletion strains, growth OD

Measured: normalized growth

CC(=O)O[C@H]1CC2CCC3C(CC[C@@]4(C)C3C[C@H]([N+]3(C)CCCCC3)[C@@H]4OC(C)=O)[C@@]2(C)C[C@@H]1[N+]1(C)CCCCC1 (stereo not given in full)
inactive: locus YAL021C, strain ccr4, active compounds read low 1.02 | locus YAL026C, strain drs2, active compounds read low 1.02 | locus YAL030W, strain snc1, active compounds read low 1.02 | locus YBL061C, strain skt5, active compounds read low 1.01 | locus YBR009C, strain hhf1, active compounds read low 1.03 | locus YBR023C, strain chs3, active compounds read low 1.03 | locus YBR171W, strain sec66, active compounds read low 1.04 | locus YBR231C, strain swc5, active compounds read low 1.02 | locus YBR279W, strain paf1, active compounds read low 1.01 | locus YCL011C, strain gbp2, active compounds read low 1.02 | locus YCL016C, strain dcc1, active compounds read low 1.02 | locus YCL061C, strain MRC1, active compounds read low 1.02 | locus YCL069W, strain vba3, active compounds read low 1.01 | locus YCR088W, strain abp1, active compounds read low 1.01 | locus YDL005C, strain med2, active compounds read low 1.02 | locus YDL040C, strain nat1, active compounds read low 1.02 | locus YDR001C, strain nth1, active compounds read low 1.01 | locus YDR069C, strain doa4, active compounds read low 1.02 | locus YDR137W, strain rgp1, active compounds read low 1.04 | locus YDR159W, strain sac3, active compounds read low 1.04 | locus YDR195W, strain ref2 0.978 | locus YDR297W, strain sur2, active compounds read low 1.01 | locus YDR334W, strain swr1, active compounds read low 1.01 | locus YDR335W, strain msn5, active compounds read low 1.02 | locus YDR392W, strain spt3, active compounds read low 0.943 | locus YEL003W, strain gim4, active compounds read low 1.02 | locus YEL037C, strain rad23, active compounds read low 1.02 | locus YEL061C, strain CIN8 (second series), active compounds read low 1.02 | locus YER015W, strain faa2, active compounds read low 1.01 | locus YER016W, strain bim1, active compounds read low 1.02 | locus YER111C, strain swi4, active compounds read low 1.01 | locus YER155C, strain BEM2 (second series), active compounds read low 1.03 | locus YFR010W, strain ubp6, active compounds read low 1.01 | locus YGL167C, strain pmr1, active compounds read low 1.02 | locus YGL173C, strain kem1, active compounds read low 1.03 | locus YGL227W, strain vid30, active compounds read low 1.01 | locus YGL240W, strain doc1, active compounds read low 1.02 | locus YGL253W, strain hxk2, active compounds read low 1.02 | locus YHR013C, strain ard1, active compounds read low 1.01 | locus YHR027C, strain rpn1, active compounds read low 1.01 | locus YHR030C, strain SLT2, active compounds read low 1.04 | locus YHR079C, strain IRE1, active compounds read low 1.03 | locus YHR142W, strain chs7, active compounds read low 1.02 | locus YJL092W, strain hpr5, active compounds read low 1.01 | locus YJL095W, strain BCK1 (second series), active compounds read low 1.02 | locus YJL095W, strain BCK1, active compounds read low 1.02 | locus YJL115W, strain asf1, active compounds read low 1.03 | locus YJL129C, strain trk1, active compounds read low 1.02 | locus YJL154C, strain vps35, active compounds read low 1.01 | locus YJL164C, strain tpk1, active compounds read low 1.01 | locus YJL166W, strain qcr8, active compounds read low 1.02 | locus YJL187C, strain SWE1, active compounds read low 1.02 | locus YJR066W, strain TOR1, active compounds read low 0.979 | locus YKL160W, strain elf1, active compounds read low 1.02 | locus YKR026C, strain gcn3, active compounds read low 1 | locus YKR091W, strain srl3, active compounds read low 1.02 | locus YLL001W, strain dnm1, active compounds read low 1.02 | locus YLL026W, active compounds read low 1.03 | locus YLL041C, strain sdh2, active compounds read low 1.02 | locus YLR027C, strain aat2, active compounds read low 1.02 | locus YLR113W, strain HOG1, active compounds read low 0.988 | locus YLR221C, strain rsa3, active compounds read low 1.01 | locus YLR258W, strain gsy2, active compounds read low 1.02 | locus YLR262C, strain YPT6 (second series), active compounds read low 1.04 | locus YLR320W, strain mms22, active compounds read low 1.01 | locus YLR342W, strain FKS1, active compounds read low 1.03 | locus YLR357W, strain rsc2, active compounds read low 0.991 | locus YLR370C, strain arc18, active compounds read low 1.03 | locus YLR384C, strain iki3, active compounds read low 1.01 | locus YML120C, strain ndi1, active compounds read low 1.01 | locus YMR058W, strain fet3, active compounds read low 1.02 | locus YMR125W, strain sto1, active compounds read low 1.02 | locus YMR129W, active compounds read low 1.02 | locus YMR205C, strain PFK2, active compounds read low 1.02 | locus YMR231W, strain pep5, active compounds read low 1.01 | locus YNL071W, strain lat1, active compounds read low 1.01 | locus YNL183C, strain NPR1, active compounds read low 0.974 | locus YNL209W, strain ssb2, active compounds read low 1.01 | locus YNL248C, strain rpa49, active compounds read low 0.988 | locus YNL322C, strain KRE1 (second series), active compounds read low 1.02 | locus YNR049C, strain mso1, active compounds read low 1.01 | locus YOR001W, strain rrp6, active compounds read low 1.03 | locus YOR070C, strain gyp1, active compounds read low 1.02 | locus YOR080W, strain dia2, active compounds read low 1.03 | locus YOR083W, strain WHI5, active compounds read low 1.02 | locus YOR106W, strain vam3, active compounds read low 1.02 | locus YOR231W, strain MKK1, active compounds read low 1.03 | locus YOR265W, strain rbl2, active compounds read low 1.02 | locus YOR270C, strain vph1, active compounds read low 1.05 | locus YOR290C, strain snf2, active compounds read low 1.02 | locus YPL051W, strain arl3, active compounds read low 1.02 | locus YPL078C, strain atp4, active compounds read low 1.01 | locus YPL106C, strain sse1, active compounds read low 1 | locus YPL240C, strain hsp82, active compounds read low 1.02 | locus YPL256C, strain CLN2, active compounds read low 1.04
